Test results as given in PubChem BioAssay AID686978 (National Center for Advancing Translational Sciences (NCATS), 2013).
About 64,000 (15%) of roughly 420,000 compounds were called active. About 27% were inconclusive and are not listed. Only a sample is shown. Unmarked numbers belong to inactive results. The call rests on the fitted dose curve; in most records, active means well fitted inhibition curve with a large enough effect; inconclusive means small, poorly fitted or top-dose-only effect; inactive means flat fitted curve, though single readings scatter.

assay: qHTS for Inhibitors of human tyrosyl-DNA phosphodiesterase 1 (TDP1): qHTS in cells in absence of CPT; details: DT40 Tdp1-/- hTDP1 cells, no CPT, ATP luminescence, 48 h; activity change, negative = growth inhibition: at 46.2 µM (top of the series); further: nearly all actives have a fitted effect of over 55% in size
Outline: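 No-CPT arm: Tdp1-/-;hTDP1 DT40 cells (400/well) plus compounds, incubated ≥48 hr at 37 °C. Readout CellTiter-Glo luminescence.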
On the % scale 0 is the no-effect control and ±100 the full control effect; potency means the concentration at half of the fitted maximal effect.

| Structure (SMILES) | activity change, negative = growth inhibition | Potency |
| --- | --- | --- |
| COC(=O)c1cccc(-n2[nH]nnc2=S)c1 | -16.2% |  |
| CC1=C(C(=O)N2CCOCC2)CC(CC(=O)NCCCN(C)C)C(=O)N1Cc1ccc(C(C)(C)C)cc1 (stereo not drawn) | 6.72% |  |
| Cc1cccc(OCC(O)CN2CCN(CCN3C(=O)c4cccc5cccc(c45)C3=O)CC2)c1C (stereo not drawn) |  | 25.9 µM (active) |
| O=C(O)C1C2CC2CN1C(=O)c1ccc(Cl)cc1Cl (stereo not drawn) | -14.9% |  |
| Cc1ccc(/C=N/NC(=S)Nc2cccc(S(=O)(=O)N(C)C)c2)o1 |  | 2.59 µM (active) |
| COc1ccccc1C1CC(=O)n2c(nc(-c3ccccc3)c2-c2ccccc2)S1 (stereo not drawn) | 4.33% |  |
| CC[C@@]1(C(=O)OC)N[C@H](CN(C)C(C)=O)[C@@H]2C(=O)N(C)C(=O)[C@@H]21 | -6.42% |  |
| CCOC(=O)C(C)Oc1cccc2c(=O)n(CC(=O)N3CCc4ccccc43)ccc12 (stereo not drawn) | -8.97% |  |
| CC1(C)NC(=O)N(CC(=O)Nc2ccc(-c3ccccc3)cc2)C1=O | -1.23% |  |
| COc1ccc(CNc2nccs2)cc1 | -1.94% |  |
| CN(C)c1nnnn1-c1ccc(Cl)cc1 | -1.87% |  |
| Cc1ccc(C(=O)N/C(=C\c2cn(C)c3ccccc23)C(=O)N2CCN(C)CC2)cc1 | 11.5% |  |
| CC(C)C(C(=O)NCc1ccco1)N(CC1CCCO1)C(=O)CNS(=O)(=O)c1ccc(F)cc1 (stereo not drawn) | -5.83% |  |
| CCn1nnc(NC(=O)c2c(OC)cccc2OC)n1 | -3.98% |  |
| CNC(=S)N/N=C/c1ccc(OCc2ccccc2)c(Br)c1 |  | 10.3 µM (active) |
| COc1ccc(N2CC(NS(=O)(=O)c3ccc4ccccc4c3)CC2=O)cc1 (stereo not drawn) |  | 23.1 µM (active) |
| CCCCCc1nnc(NC(=O)c2ccc(=O)n(C)n2)s1 | 2.05% |  |
| Cc1nc2c(OCc3ccc(Cl)cc3Cl)cccn2c1N(C)CC1CC1 |  | 16.4 µM (active) |
| NNc1cccc(C=Cc2ccccc2)cc1=O |  | 1.64 µM (active) |
| COC(C(=O)NCc1ccccc1C)c1ccccc1 (stereo not drawn) | 7.88% |  |
| Cc1ccc(NC2=NC(c3ccccc3)n3c(nc(C)cc3=O)N2)cc1 (stereo not drawn) | -4.91% |  |
| Cc1cc(Cl)ccc1NC(=S)NCCCN1CCCC1=O | 3.78% |  |
| COC(C[C@@H](O)C[C@H](O)[C@H](C)OCc1ccccc1)OC | 10.3% |  |
| O=C1c2ccccc2C(=O)N1CCC(O)C[N+](=O)[O-] (stereo not drawn) | -15.4% |  |
| CCCc1nc(-c2cc3cc(C)ccc3[nH]c2=O)no1 | -0.734% |  |
| COC(=O)[C@]1(C)N[C@H](CN(C)C(=O)c2ccc(C(C)(C)C)cc2)[C@@H]2C(=O)N(C)C(=O)[C@@H]21 | -8.27% |  |

| Structure (SMILES) | activity change, negative = growth inhibition | Potency |
| --- | --- | --- |
| C[C@H](CO)N1C[C@H](C)[C@@H](CN(C)C(=O)NC2CCCCC2)Oc2ccc(NC(=O)c3ccncc3)cc2C1=O | 3.93% |  |
| O=C(O)c1ccccc1NC(=S)NC(NC(=O)c1ccccc1[N+](=O)[O-])C(Cl)(Cl)Cl (stereo not drawn) | 3.8% |  |
| COc1ccccc1NC(=O)c1cc(Cl)nc2ccccc12 | 4.16% |  |
| Cc1ccccc1C(=O)N1CCN(c2ccc(NC(=O)c3cccs3)cc2)CC1 |  | 16.4 µM (active) |
| CC1(C(=O)NS(=O)(=O)c2ccccc2)CCN1C(=O)Cc1ccc(-c2ccccc2)cc1 (stereo not drawn) | -0.605% |  |
| COc1ccc(OC)c(S(=O)(=O)Nc2ccccc2F)c1 | -7.95% |  |
| O=C(N/N=C/c1ccc(OCC2COCCO2)cc1)c1ccc(Br)cc1 (stereo not drawn) |  | 18.4 µM (active) |
| CCc1ccc(N2CC(C(=O)N3CCCCCC3)CC2=O)cc1 (stereo not drawn) | -15.7% |  |
| Cc1nonc1NC(=O)c1oc2ccccc2c1C | 15.9% |  |
| CCN(CC(=O)Nc1ccccc1C(F)(F)F)C(=O)C1CCN(C(=O)Nc2ccccc2)CC1 | 26.8% |  |
| CCCCn1c(N)c(N(CCC(C)C)C(=O)c2ccc([N+](=O)[O-])o2)c(=O)[nH]c1=O | -25.2% |  |
| O=C1C(=O)N(CCCO)C(c2ccccc2)/C1=C(\O)c1ccc(Br)cc1 (stereo not drawn) | -1.82% |  |
| O=C(NCCO)C(=O)NCC(c1ccc2c(c1)OCO2)N1CCN(c2ccc(F)cc2)CC1 (stereo not drawn) | -22.3% |  |
| COc1ccc(-c2c(C)nn3c(N4CCC(C(=O)N5CCCCC5)CC4)cc(C)nc23)cc1OC | -17.1% |  |
| COCCNC(=O)CCCn1c(=O)c2ccccc2n(Cc2cccc([N+](=O)[O-])c2)c1=O | 6.9% |  |
| CCCCCCn1c(=O)n2n(c1=O)C[C@]1(OC(=O)NCc3ccc(OC)c(OC)c3)CN(S(=O)(=O)c3ccc(C)cc3)C[C@]1(O)C2 |  | 20.6 µM (active) |
| O=C(CCC(=O)N1CC2CCCN2c2ccccc21)NCc1ccccc1Cl (stereo not drawn) |  | 16.4 µM (active) |
| O=C(Nc1ccccc1)c1ccccc1Br | -23.4% |  |
| COC(=O)c1cc(=O)n(-c2c(Cl)cc(C(F)(F)F)cc2Cl)[nH]1 | -2.3% |  |
| c1ccc(-c2nc(NCc3ccco3)c3ccccc3n2)cc1 |  | 23.1 µM (active) |
| Cc1nc2cc(NC(=O)NCc3ccccc3)ccc2o1 | -13.9% |  |
| COc1cc(OC)cc(C(=O)NNC(=O)Cc2cccs2)c1 | -1.43% |  |
| Cc1ccccc1NC(=O)CSc1ccc2nnc(-c3ccccn3)n2n1 | -11.4% |  |
| O=C(Cc1ccc(Cl)cc1)NC1CCS(=O)(=O)C1 (stereo not drawn) | 12.7% |  |
| CCOC(=O)c1c(NC(=O)CSc2cn(CCNC(=O)c3cccc(C(F)(F)F)c3)c3ccccc23)sc2c1CCC2 | -3.22% |  |
| COc1ccccc1NC(=O)CSc1nnc(Cc2cccn2C)n1-c1ccc(F)cc1 | -12.2% |  |

| Structure (SMILES) | activity change, negative = growth inhibition | Potency |
| --- | --- | --- |
| O=c1c(-c2ccc(F)c(F)c2)nc2cncnc2n1-c1ccccc1 | -15.4% |  |
| CC(C)(C)c1cc(C(=O)N/N=C/c2ccc([N+](=O)[O-])s2)n[nH]1 |  | 11.6 µM (active) |
| CCOC(=O)CCC(=O)OCC(=O)NC(C)C1CC2CCC1C2 (stereo not drawn) | -12.4% |  |
| CCN(CC)C(=O)[C@H]1C[C@H](CC(=O)NCC23CC4CC(CC(C4)C2)C3)C(=O)N2CCc3c([nH]c4cc(CCC(=O)N(C)C)ccc34)[C@]12C |  | 18.4 µM (active) |
| CCN(CC(=O)NCC(=O)Nc1cccc(C)c1C)Cc1ccccc1 | -7.77% |  |
| COc1cccc(CNC(=O)c2cccnc2Sc2ccc(Cl)cc2)c1 | 16.2% |  |
| COc1cccc(-n2c(SCC(=O)NC3CCCCC3)nc3n[nH]c(C)c3c2=N)c1 |  | 18.4 µM (active) |
| COc1ccc2c(c1)SC(C)CC2=O (stereo not drawn) | -6.21% |  |
| Cc1n[nH]c(=O)n1-c1ccc(C(C)C)cc1 | 15.4% |  |
| CC1CCN(C(=O)CSc2nnc(-c3ccco3)n2N)CC1 | 2.17% |  |
| N#CNC1=NCN(CCc2ccccc2)CN1 | -13.8% |  |
| Cc1ccc(OCC(=O)NC(C)c2ccccc2)c([N+](=O)[O-])n1 (stereo not drawn) | -5.01% |  |
| CNC(=O)c1ccc2nc(NC(C)=O)sc2c1 | -18.8% |  |
| Cc1ccc2[nH]c(=O)c(CC(=O)O)c(-c3ccccc3)c2c1 | 4.17% |  |
| CCC(C(=O)N1CCOCC1)n1c(C(=O)OC)cc2occc21 (stereo not drawn) | 1.19% |  |
| Cc1ccc(-c2ccc(CN3C(C(C)C)C(=O)N(Cc4cn(CCC5OCCO5)nn4)CCS3(=O)=O)cc2)cc1 (stereo not drawn) |  | 7.31 µM (active) |
| CN1CCC(=NNC(=O)CN(c2cccc(Cl)c2)S(C)(=O)=O)CC1 | -7.27% |  |
| CN(C)C(=O)N1CCNCC1 | 1.26% |  |
| Oc1ccc(Cl)c2c1CCC2 | -27% |  |
| CCc1nnc(NC(=O)C2CC(=O)N(c3ccc4c(c3)OCCO4)C2)s1 (stereo not drawn) |  | 18.4 µM (active) |
| CS(=O)(=O)N1CCN(C(=O)c2cc3ccccc3oc2=O)CC1 | -3.02% |  |
| CN1CCC(OC(=O)COc2ccc(Cl)cc2Cl)CC1 |  | inactive |
| CONC(=O)c1cc(OCC(F)(F)F)ccc1OCC(F)(F)F | 2.93% |  |
| CCOC(=O)c1ccc(NC(=O)CSc2nnc(COc3ccccc3OC)n2C)cc1 | -2.75% |  |
| COC(=O)N(C)C[C@@H]1OCc2cnnn2CCCC(=O)N([C@@H](C)CO)C[C@@H]1C | -12.9% |  |
| CN(C)c1ccc(C2N(C)C(=O)c3ccccc3N2C)cc1 (stereo not drawn) | -15% |  |

| Structure (SMILES) | activity change, negative = growth inhibition | Potency |
| --- | --- | --- |
| CCOC(=O)c1c(NC(=O)CCl)sc(C(=O)N(CC)CC)c1C |  | 13 µM (active) |
| Cc1ccc(NC(=O)COC(=O)CCc2nc3ccccc3n2-c2ccccc2)c(C)c1 | -3.81% |  |
| Cc1cc(C)nc(N/N=C/c2ccncc2)n1 | 1.16% |  |
| COc1cc(C)ccc1OCC(=O)OCC(=O)c1ccc[nH]1 | -12.9% |  |
| COc1cc2c(cc1OC)C(/C=C/c1ccco1)=NCC2 |  | 13 µM (active) |
| N#Cc1c(-c2ccccc2)c(-c2ccccc2)n[nH]c1=O | -17.4% |  |
| CCCCN1CC(c2nc3ccccc3n2CCCCOc2ccc(C)cc2C)CC1=O (stereo not drawn) |  | 5.8 µM (active) |
| C[C@@H]1CN(Cc2ccc3c(c2)CN(Cc2ccc(Oc4ncccn4)cc2)CCO3)C[C@H](C)O1 | -22.2% |  |
| COCCNc1nc(NCc2ccc(NC(C)=O)cc2)c2sccc2n1 | -5.82% |  |
| COc1ccc(N)cc1NC(=O)CN1CCOCC1 | -2.03% |  |
| O=C(CSc1nnc(Nc2ccccc2F)s1)NC1CCCC1 |  | inactive |
| Cc1cnc(CN(C)C(=O)CC2C(=O)NCCN2Cc2cccc(F)c2F)[nH]1 (stereo not drawn) | -2.17% |  |
| O=C(CCCn1c(=O)[nH]c2cc(Cl)ccc2c1=O)NCCN1CCN(c2ccccc2)CC1 |  | 23.1 µM (active) |
| C=CCN1C(=O)C(Cc2ccc(OCC)cc2)SC1=Nc1ccc(C(=O)O)cc1 (stereo not drawn) | 6.09% |  |
| C=CCOc1ccc(C(=O)Nc2ccccc2C(=O)N2CCCC2)cc1 | -21% |  |
| Cc1csc(-c2coc3cc(O[C@@H]4O[C@H](CO)[C@@H](O)[C@@H](O)[C@H]4O)ccc3c2=O)n1 | 1.27% [at 9.04 µM] |  |
| CCn1c(CSc2ncccn2)nnc1SCC(=O)N1c2ccccc2CC1C (stereo not drawn) | -7.77% |  |
| COc1cc(=O)n2c(c1C(=O)NCc1ccco1)CCN(Cc1ccccc1)CC2 | -17.1% |  |
| NS(=O)(=O)c1ccccc1NC(=O)c1c(O)c2ccccc2[nH]c1=O | -24.1% |  |
| COCCOC1CCN(C(=O)c2ccc(OC)c(OC3CCN(C(C)C)CC3)c2)CC1 | 8.08% |  |
| CCSc1nc2sc3c(c2c(=O)n1-c1ccc(C)cc1)CCN(C)C3 |  | 7.31 µM (active) |
| O=C(Cn1cnc2ccccc2c1=O)NCC1COc2ccccc2O1 (stereo not drawn) | 0.328% |  |
| CC(=O)c1ccc(S(=O)(=O)NCc2nnnn2-c2ccccc2)cc1 | -10.6% |  |
| COc1cccc(NC(=O)C/C(C)=N/NC(=O)C2CCCCC2)c1 | -4.86% |  |
| CCS(=O)(=O)N1CCN(C(=O)c2cccs2)CC1 | -11.3% |  |
